The list is not random: actives were taken first. Their share in the collection is about 17%.
HepG2 tox = qHTS for Inhibitors of TGF-b: Cytotox Counterscreen | HepG2 CAGA-GFP viability, ATP luminescence, 18 h | Potency, µM (doses to about 46.1 µM), actives largely listed as cytotoxic | 0.76% of 410,000 active | AID 588856, 2011
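CellTiter-Glo luminescence gave cytotoxicity after 18 hours at 37 degrees C. The cells were HepG2 CAGA-GFP in 1% FBS DMEM, stimulated with 500 pg/mL TGF-beta after compound addition. %Activity was normalised to no-cell wells (complete cell-killing) and DMSO (no toxicity), and curves were fitted and classified.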
ATXN2 expr inh = Primary qHTS for Inhibitors of ATXN expression; HEK-293 ATXN2-luciferase reporter, luminescence, 24 h; Potency, µM (series often up to 57 µM), most hits filed as inhibitors; 0.72% of 360,000 active; further: nearly all actives have a fitted effect of over 55% in size
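qHTS (up to 57 uM final) was run with 24 h compound exposure of reporter cells at 37 °C. Each well was multiplexed: SteadyGlo luminescence measured ATXN2-luciferase expression after a fluorogenic Gly-Phe-AFC viability readout (25 uM final).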
S2 tox = Viability Counterscreen for Primary qHTS for Inhibitors of ATXN expression; S2 cells (HEK-293 line with an ATXN2-luciferase reporter) viability, CellTiter-Fluor protease fluorescence, 24 h; Potency, µM (doses to about 56.7 µM), most hits filed as cytotoxic; 0.49% of 400,000 active; AID 651635, 2014; further: nearly all actives have a fitted effect of over 40% in size
TGFb SMAD3 inh = qHTS for Inhibitors of TGF-b; Potency, µM (series often up to 46.1 µM), actives largely listed as inhibitors; 1.2% of 410,000 active; HepG2 CAGA-GFP TGF-b/SMAD3 reporter, GFP fluorescence, 18 h; TGF-beta stimulated, 500 pg/mL final; further: nearly all actives have a fitted effect of over 65% in size
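Smad-responsive CAGA-GFP expression was quantified in HEPG2 cells exposed to compounds and 500 pg/mL final TGF-beta for 18 h at 37 degrees C; unstimulated wells defined full inhibition.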
DT40 TDP1 no CPT = qHTS for Inhibitors of human tyrosyl-DNA phosphodiesterase 1 (TDP1): qHTS in cells in absence of CPT; DT40 Tdp1-/- hTDP1 cells, no CPT, ATP luminescence, 48 h; Potency, µM (highest dose often 46.2 µM), actives largely listed as inhibitors; 15% of 420,000 active; further: nearly all actives have a fitted effect of over 55% in size
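Chicken DT40 Tdp1-/- cells stably complemented with human TDP1 were seeded at 400 cells/well with DMSO in place of 20 nM camptothecin. After compound pinning, cells grew at least 48 hr at 37 °C; viability read by CellTiter-Glo luminescence.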
DT40 TDP1 CPT = qHTS for Inhibitors of human tyrosyl-DNA phosphodiesterase 1 (TDP1): qHTS in cells in presence of CPT. chicken DT40 Tdp1-/-;hTDP1 cells + 20 nM CPT, ATP luminescence, 48 h. Potency, µM (top dose mostly 46.2 µM), most hits filed as inhibitors. 12% of 420,000 active; further: nearly all actives have a fitted effect of over 55% in size
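Cell growth measured by CellTiter-Glo luminescence after a minimum 48 h, 37 C compound exposure with 20 nM CPT in Tdp1-knockout DT40 cells stably expressing hTDP1, seeded 400/well; qHTS titration format.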
Each line names hits and unclear results; the compound was inactive in the other large screens. The call rests on the fitted dose curve; in most records, active means well fitted curve in the direction sought with a large enough effect; inconclusive means small, poorly fitted or top-dose-only effect, or another doubt; inactive means no such curve, though single readings can be large; an effect the other way counts as inactive or inconclusive.

Cc1ccc(CN2CCC(CNC(=O)c3ccc(NC(=O)C4=CSCCO4)cc3)CC2)cc1	none (no result: ATXN2 expr inh)
C=CCn1c(SCC(=O)N2CCc3ccccc3C2)nc2sc(C)c(C)c2c1=O	S2 tox inconclusive, DT40 TDP1 no CPT inconclusive, DT40 TDP1 CPT 18µM
COc1cc2c(NC3CCN(C(C)C)CC3)nc(N3CCCN(C)CC3)nc2cc1OCCCN(C)C	TGFb SMAD3 inh 10µM, DT40 TDP1 no CPT 6.3µM, DT40 TDP1 CPT 3.2µM (no result: ATXN2 expr inh, S2 tox)
Cc1ccc(CNC(=O)c2ccc(N3CCC4(CC3)CC(c3cccc(Br)c3)=NO4)c([N+](=O)[O-])c2)cc1	DT40 TDP1 no CPT inconclusive, DT40 TDP1 CPT 10µM
COc1cccc(NC(=S)NCCC(c2ccccc2)c2ccccc2)c1	TGFb SMAD3 inh inconclusive, DT40 TDP1 no CPT 13µM, DT40 TDP1 CPT 21µM
COc1ccc(OC)c(-c2nc(C(=O)NCC3CCCO3)cc3c2[nH]c2ccccc23)c1 (centres undefined)	DT40 TDP1 no CPT 21µM, DT40 TDP1 CPT 18µM
CCCCN(C=O)c1c(CC)nc2c(OCc3ccc(Cl)cc3Cl)cccn12	S2 tox inconclusive, TGFb SMAD3 inh inconclusive, DT40 TDP1 no CPT 9.2µM, DT40 TDP1 CPT 20.6µM
COc1ccc(NS(=O)(=O)c2ccc(C(=O)N3CCN(Cc4ccccc4)CC3)cc2)cc1	S2 tox inconclusive, DT40 TDP1 no CPT inconclusive, DT40 TDP1 CPT 12µM (no result: ATXN2 expr inh)
COc1cc(F)c(C2=CC(=O)C[C@H](c3ccc4c(c3)OCO4)C2)cc1F	none
CC1CN(CC(O)COc2ccc(C#N)cc2)CCN1CC(O)COc1ccc(C#N)cc1 (centres undefined)	DT40 TDP1 no CPT 23µM, DT40 TDP1 CPT 21µM
CC(Sc1nc2ncc(Cl)cc2[nH]1)C(=O)NC1(C#N)CCCCC1 (centres undefined)	TGFb SMAD3 inh inconclusive, DT40 TDP1 no CPT inconclusive, DT40 TDP1 CPT inconclusive (no result: ATXN2 expr inh)
O=C(Cn1cnc2c(cnn2-c2ccc(Cl)cc2)c1=O)NCC1CCCO1 (centres undefined)	S2 tox inconclusive
O=C(COC(=O)CCc1nc2ccccc2c(=O)[nH]1)Nc1ccc(Cl)cn1	DT40 TDP1 no CPT inconclusive, DT40 TDP1 CPT inconclusive
CCc1ccccc1N1C(=O)C2CC=CCC2C1=O (centres undefined)	DT40 TDP1 no CPT 16µM, DT40 TDP1 CPT inconclusive
CCN(c1ccccc1)S(=O)(=O)c1ccc(C(=O)N2CCCC(C(F)(F)F)C2)cc1 (centres undefined)	DT40 TDP1 no CPT 23µM, DT40 TDP1 CPT 8.2µM
CC(=O)C1=CCC(c2ccc(Cl)cc2)N(S(=O)(=O)c2ccccc2C)C1 (centres undefined)	S2 tox inconclusive, TGFb SMAD3 inh inconclusive, DT40 TDP1 no CPT 23µM, DT40 TDP1 CPT 29µM
N#Cc1ccc(-c2nc3ccc(Br)cn3c2Cc2ccccc2)cc1	S2 tox inconclusive, DT40 TDP1 no CPT 9.2µM, DT40 TDP1 CPT 11.6µM
O=C1CSc2ccc(S(=O)(=O)CCC(=O)NC3CCCCC3)cc2N1	DT40 TDP1 no CPT inconclusive (no result: ATXN2 expr inh)
O=C(NC(=S)N1CCN(c2ccc(F)cc2)CC1)c1ccccc1	DT40 TDP1 no CPT 21µM, DT40 TDP1 CPT inconclusive (no result: ATXN2 expr inh)
COc1ccc(N2CCN(C(=O)CCNC(=O)c3ccccc3)CC2)cc1	none (no result: ATXN2 expr inh)
CCCCC(=O)NC(c1ccc(Cl)cc1)c1ccc2cccnc2c1O (centres undefined)	ATXN2 expr inh 7.94µM, TGFb SMAD3 inh inconclusive, DT40 TDP1 no CPT 1.16µM, DT40 TDP1 CPT 1.3µM
COc1cccc(CN2CC(C(=O)N3CCCO3)CCC2=O)c1 (centres undefined)	none
Cc1ccc(S(=O)(=O)N(Cc2nc(-c3cccc(C)c3)no2)C2CCCCC2)cc1	TGFb SMAD3 inh inconclusive, DT40 TDP1 no CPT 10.3µM, DT40 TDP1 CPT inconclusive (no result: ATXN2 expr inh, S2 tox)
CCN(CC)S(=O)(=O)c1nnc(NC(=O)COc2ccccc2F)s1	none (no result: ATXN2 expr inh, S2 tox, TGFb SMAD3 inh)
COc1ccc(CCN2CCC(CNC(=O)c3cnn(-c4ccccc4)c3C3CCN(C(=O)OC(C)(C)C)CC3)CC2)cc1	TGFb SMAD3 inh inconclusive, DT40 TDP1 no CPT 8.2µM, DT40 TDP1 CPT 11.6µM (no result: ATXN2 expr inh, S2 tox)
Cc1ccc(-c2csc(NC(=O)CSC3=NCCS3)n2)cc1	TGFb SMAD3 inh inconclusive, DT40 TDP1 CPT inconclusive (no result: ATXN2 expr inh, S2 tox)
Cc1[nH]c(C)c(C(=O)/C=C/c2ccc([N+](=O)[O-])cc2)c1C	S2 tox inconclusive, TGFb SMAD3 inh inconclusive, DT40 TDP1 no CPT 23µM, DT40 TDP1 CPT 16µM (no result: ATXN2 expr inh)
COc1ccc([C@H]2C[C@H](O)[C@@H](n3cc(COC(=O)c4ccccc4)nn3)CN2CC2CCCCC2)cc1	ATXN2 expr inh inconclusive, TGFb SMAD3 inh inconclusive, DT40 TDP1 no CPT 23µM, DT40 TDP1 CPT 23µM (no result: S2 tox)
CCOC(=O)c1[nH]c2cc(OC)c(OC)cc2c1NC(=O)C(C)N1CCN(Cc2ccccc2)CC1 (centres undefined)	DT40 TDP1 no CPT 18.4µM, DT40 TDP1 CPT inconclusive
COc1ccc(S(=O)(=O)N2CCC(C(=O)N[C@H](C(=O)NC3CCCC3)C(C)C)CC2)cc1	none
Cc1ccc(S(=O)(=O)N2CCCC2CNC(=O)C(=O)Nc2ccc(F)cc2)cc1 (centres undefined)	DT40 TDP1 no CPT 16µM, DT40 TDP1 CPT 21µM
CN(CC(=O)Nc1ccccc1Cl)CC(=O)c1c(N)n(Cc2ccccc2)c(=O)n(C)c1=O	none
Cc1ccc(S(=O)(=O)NC(Cc2ccccc2)C(=O)NN)cc1 (centres undefined)	none
COc1ccc(NC(=O)C(c2ccncc2)n2c(=O)c(-c3ccco3)nc3ccccc32)cc1 (centres undefined)	DT40 TDP1 no CPT 23µM, DT40 TDP1 CPT inconclusive (no result: HepG2 tox, ATXN2 expr inh, S2 tox, TGFb SMAD3 inh)
O=C(Cn1nnc2ccccc21)c1ccc([N+](=O)[O-])cc1	DT40 TDP1 no CPT inconclusive, DT40 TDP1 CPT inconclusive (no result: ATXN2 expr inh)
Cc1ccccc1C(=O)NC(=S)NC1CCS(=O)(=O)C1 (centres undefined)	none
COCCCNC(=O)CCCn1c(=O)c2cccn2c2cccnc21	none (no result: ATXN2 expr inh, S2 tox)
Cc1c(C(=O)N2CCc3ccccc3C2)oc2ccc(S(=O)(=O)N3CCCCCC3)cc12	DT40 TDP1 no CPT 18µM, DT40 TDP1 CPT 23µM
CN(C)S(=O)(=O)c1cccc(NC(=O)COC(=O)c2ccc3ccccc3n2)c1	none
Cn1ccnc1SCC(=O)Nc1cccc(S(=O)(=O)N2CCCCC2)c1	none
COCc1ccc(-c2c(-c3ccsc3)oc(=O)c3cc(OC)c(OC)cc23)cc1	DT40 TDP1 no CPT 20.6µM, DT40 TDP1 CPT inconclusive
O=C(N[C@@H]1CCC(=O)N(CC[C@H](Oc2ccccc2)c2ccccc2)CC1)OCc1ccccc1	S2 tox inconclusive, TGFb SMAD3 inh inconclusive, DT40 TDP1 no CPT inconclusive, DT40 TDP1 CPT 15µM
S=C(Nc1ccccc1)N1CCC(Cc2ccccc2)CC1	DT40 TDP1 no CPT 3.7µM, DT40 TDP1 CPT 4.1µM
COc1ccc2[nH]c(=O)c(CN(Cc3ccco3)C(=O)c3ccccc3)cc2c1	TGFb SMAD3 inh inconclusive, DT40 TDP1 CPT inconclusive
COc1ccccc1Nc1ccc(NC(=O)c2cccc([N+](=O)[O-])c2C)cc1	S2 tox inconclusive, TGFb SMAD3 inh inconclusive, DT40 TDP1 no CPT 18µM, DT40 TDP1 CPT inconclusive (no result: ATXN2 expr inh)
CCN(CC(=O)Nc1ccc2c(c1)OCCO2)Cc1nc2cc(Cl)ccc2c(=O)[nH]1	TGFb SMAD3 inh inconclusive, DT40 TDP1 no CPT inconclusive, DT40 TDP1 CPT inconclusive
